Measured values published in the supplement of paper PMC3545927.
The other results are listed elsewhere or left out. The true hit rate is not given.

Target: furin, P09958
Experiment: furin cleavage Z-score vs untreated control; higher = more cleavage, active = 3.5 or more, inactive = 1 or less, 8 variable residues between constant flanks
Method in brief: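 Cleavage by purified furin was measured on 8-mer peptides fused to a cDNA oligonucleotide and held on magnetic beads by their N-terminus. Reactions (0.01 ml, 1:10 enzyme:substrate) ran 7.5, 15 or 30 min in 50 mM HEPES pH 7.5 with CaCl2 and NaCl. Released DNA was adapter-tagged by PCR and sequenced, with read counts giving abundance. Log counts versus furin-free reactions were lowess-adjusted and scaled by median absolute deviation to give the cleavage Z-score.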

furin, P09958, sequence (P09958 whole entry): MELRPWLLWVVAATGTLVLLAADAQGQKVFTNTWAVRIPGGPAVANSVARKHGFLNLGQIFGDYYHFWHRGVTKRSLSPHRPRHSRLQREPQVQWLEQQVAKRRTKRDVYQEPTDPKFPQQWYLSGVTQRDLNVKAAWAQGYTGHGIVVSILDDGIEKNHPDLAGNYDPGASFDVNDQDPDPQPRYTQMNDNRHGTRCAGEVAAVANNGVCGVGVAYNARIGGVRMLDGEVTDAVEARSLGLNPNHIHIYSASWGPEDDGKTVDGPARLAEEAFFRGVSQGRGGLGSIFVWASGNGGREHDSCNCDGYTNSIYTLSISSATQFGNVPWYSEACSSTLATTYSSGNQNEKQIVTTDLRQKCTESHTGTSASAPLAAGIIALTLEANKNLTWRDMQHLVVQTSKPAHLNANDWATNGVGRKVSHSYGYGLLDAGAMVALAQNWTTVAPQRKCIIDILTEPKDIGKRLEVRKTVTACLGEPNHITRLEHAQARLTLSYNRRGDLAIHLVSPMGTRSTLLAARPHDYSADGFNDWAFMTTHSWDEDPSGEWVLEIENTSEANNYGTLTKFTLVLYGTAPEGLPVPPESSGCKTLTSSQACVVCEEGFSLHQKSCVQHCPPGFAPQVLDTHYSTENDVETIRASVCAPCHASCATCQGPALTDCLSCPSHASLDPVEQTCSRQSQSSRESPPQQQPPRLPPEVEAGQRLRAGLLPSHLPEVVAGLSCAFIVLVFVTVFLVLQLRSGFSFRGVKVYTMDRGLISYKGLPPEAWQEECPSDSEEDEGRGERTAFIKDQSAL

Sequence	furin cleavage Z-score (7.5 min)	furin cleavage Z-score (15 min)	furin cleavage Z-score (30 min)
CASIFLLALLAGNASASA [HC248]	-0.433 (inactive)	-0.299 (inactive)	-0.909 (inactive)
CAGNWFGCTWAGNASASA [HC434]	2	1.1	-0.112 (inactive)
CARAHRSVLAAGNASASA [FS-1943]	-0.832 (inactive)	-0.15 (inactive)	2.24
CAAVTHINSVAGNASASA [HC1428]	-1.27 (inactive)	-0.864 (inactive)	-0.253 (inactive)
CANRKRSKRRAGNASASA [FS-1240]	10.6 (active)	10.8 (active)	8.12 (active)
CATRARSLRFAGNASASA [FS-1099]	-0.222 (inactive)	2.2	1.03
CATCSRHKRRAGNASASA [FS-96]	4.62 (active)	7.75 (active)	7.17 (active)
CANRKRNKKQAGNASASA [FS-1239]	0.136 (inactive)	0.864 (inactive)	2.02
CAFRSRSLREAGNASASA [FS-774]	5.16 (active)	6.5 (active)	6.69 (active)
CAFRSRSKRRAGNASASA [FS-773]	8.16 (active)	8.31 (active)	7.71 (active)
CASRKRSFFRAGNASASA [FS-3137]	-0.305 (inactive)	2.22	0.35 (inactive)
CADLSDGSWSAGNASASA [HC1360]	-0.871 (inactive)	-1.27 (inactive)	-0.416 (inactive)
